# Source: PubChem BioAssay
# Values joined by “and” are separate entries in the source; they are usually repeats but may differ in a detail not shown here. Equal entries are not always repeated. For some assays here: Entries with a potency or affinity are not part of this list. Active and inactive are the calls of the source.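 Rule for the calls, unless noted: active = compounds whose cell count with miR-34 switched on is under 0.7 times the count with it off; inactive = the rest.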
# What was measured:
# [1] = blockers of polyQ-driven CASP3 activation – cell-based (AID 1583); settings: polyglutamine-induced caspase-3 activation, cell assay; stronger effect = higher value;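 tested at 10 µM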
# [2] = yeast 75Q aggregation reduction – 75Q-TubU reporter (AID 1593); settings: Yeast 75Q polyglutamine aggregation reporter
# [3] = restoration of touch response, mutant HTT neurons – whole organism, C. elegans mechanosensory neurons, N-terminal huntingtin (AID 1599); settings: C. elegans polyQ-huntingtin mechanosensory neurons, stronger effect = higher value
# [4] = blockers of cytochrome c efflux from mitochondria – biochemical, purified mitochondria (AID 1603); settings: stronger effect = lower value;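 note: mouse liver mitochondria challenged with calcium chloride; signal normalized to the plate average as 100%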
# [5] = polyglutamine aggregate formation blockers (AID 1604); settings: polyglutamine-induced protein aggregation inhibition assay; stronger effect = higher value; tested at 2.5 µM
# [6] = glutamate transport activators, MN-1 cells, MN-1 cell line (AID 1612); settings: MN-1 motor neuron cells, stronger effect = higher value;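 note: tested at 1 µM final; 0% = mean of DMSO vehicle wells on each plate; positive means more glutamate uptake than control and negative means less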
# [7] = GFP-Q80 aggregate reduction, neuronal-like cells, cell-based, NGF-treated PC12, GFPQ80 (AID 1614); settings: PC12 NGF-treated GFP-polyQ80 inclusion reduction;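 note: lower means fewer inclusions and 0 means no inclusions at all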
# [8] = 75Q-TubH aggregate inhibition, S. cerevisiae, yeast (AID 1616); settings: S. cerevisiae 75Q-TubH polyglutamine aggregation suppression; stronger effect = higher value
# [9] = compounds altering circadian rhythm period length – cell-based, LOPAC library, luminescence reporter (AID 2774; call rule not given here;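 note: values are relative to mean of DMSO wells on each plate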); settings: circadian reporter cells, at 7 µM, actives lie on both sides
# [10] = P. berghei load reduction in hepatocytes – cell-based, HepG2, luciferase luminescence, HepG2 viability, primary screen (AID 624349; in the data active = parasite load remaining mostly below about 12%, no sharp cut-off; inactive = mostly above about 10%;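 note: 100% = mean of DMSO negative control wells on the same plate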); settings: P. berghei liver stage in HepG2, luciferase luminescence, concentration not given here; parasite load remaining: stronger effect = lower value; viability: measured here: HepG2 viability without parasites
# [11] = test system: Hepatitis C virus NS3 helicase; test: blockers of NS3h binding to ssDNA – biochemical, fluorescence polarization, LOPAC1280 library, primary screen (AID 687035; in the data active = inhibition above about 37%); settings: Purified HCV NS3 helicase, Cy5-dT15 ssDNA binding fluorescence polarization; stronger effect = higher value; concentration not given here
# [12] = target: 6-phosphogluconate dehydrogenase, decarboxylating (Homo sapiens) (UniProt P52209); test: inhibition of human phosphogluconate dehydrogenase – biochemical, recombinant enzyme, NADPH absorbance, primary screen (AID 1159550;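 active = at least 20% inhibition of 6-phosphogluconate dehydrogenase activity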); settings: recombinant 6PGD, NADPH absorbance 341 nm; at 10 µM; stronger effect = higher value
# Sequence of 6-phosphogluconate dehydrogenase, decarboxylating (Homo sapiens) (P52209 whole entry, looked up): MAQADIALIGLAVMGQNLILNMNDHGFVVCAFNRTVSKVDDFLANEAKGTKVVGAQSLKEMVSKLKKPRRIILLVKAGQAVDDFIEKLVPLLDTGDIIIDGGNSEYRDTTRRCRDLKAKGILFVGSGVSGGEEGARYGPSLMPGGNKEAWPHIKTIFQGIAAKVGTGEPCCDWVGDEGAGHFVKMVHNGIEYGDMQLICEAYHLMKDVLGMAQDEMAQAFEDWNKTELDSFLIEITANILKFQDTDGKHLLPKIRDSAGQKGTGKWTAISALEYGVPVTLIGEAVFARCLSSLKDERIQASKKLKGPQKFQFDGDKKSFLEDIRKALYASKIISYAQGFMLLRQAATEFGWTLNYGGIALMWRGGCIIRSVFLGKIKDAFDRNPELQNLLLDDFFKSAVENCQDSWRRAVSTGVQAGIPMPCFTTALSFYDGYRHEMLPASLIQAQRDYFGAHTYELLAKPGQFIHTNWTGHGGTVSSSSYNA
# [13] = EMT-state selective cytotoxicity in co-culture – imaging, PC-3E GFP, TEM4-18 mCherry, primary screen (AID 1345086;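 active = compounds killing one labelled cell type while sparing the other, by normalised counts and ratio limits, not self-fluorescent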;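 for all read-outs here: cells exposed to compound for 72 h before imaging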;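 for red/green cell ratio (normalised): normalised mesenchymal count divided by normalised epithelial count so high means epithelial killing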); settings: PC-3E GFP / TEM4-18 mCherry co-culture, imaging cell counts, at 1 µM; for red/green cell ratio (normalised): actives lie on both sides, counts scaled to control wells, 1 = unselective
# [14] = viability loss with induced miR-34 in A549 – imaging, A549 dox-inducible miR-34, nuclei and caspase counts, primary screen (AID 1347080); settings: A549 miR-34 inducible, Hoechst nuclei count, 48 h
# [15] = blockers of cellular phospholipid synthesis – cell-based, LOPAC library, screen 4, primary screen (AID 1347384; call rule not given here); settings: animal cells, phospholipid biosynthesis inhibition screen; at 10 µM
# [16] = MELAS cybrid and Rieske KO viability enhancers – cell-based, MELAS cybrids, Rieske KO mouse fibroblasts, CellTiter-Glo, primary screen (AID 1508586;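 active = mean z-score across replicates of 1.96 or higher in either the MELAS or the Rieske mutant cell line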;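 note: z relative to plate mean and SD of compound and empty wells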); settings: low glucose
# [17] = target: Mitogen-activated protein kinase 7 (Homo sapiens) (UniProt Q13164); test: Gal4-ERK5 driven luciferase induction – cell-based, HTS, primary screen (AID 1508626;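 active = luciferase signal above three times the same-plate solvent-only control wells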;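 note: luciferase driven by Gal4-ERK5 fusion binding five Gal4 sites before minimal TATA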); settings: HeLa Gal4-ERK5 transactivation, 18 h, at 5 µM, stronger effect = higher value
# Sequence of Mitogen-activated protein kinase 7 (Homo sapiens) (Q13164 whole entry, looked up, the tested form may be a part): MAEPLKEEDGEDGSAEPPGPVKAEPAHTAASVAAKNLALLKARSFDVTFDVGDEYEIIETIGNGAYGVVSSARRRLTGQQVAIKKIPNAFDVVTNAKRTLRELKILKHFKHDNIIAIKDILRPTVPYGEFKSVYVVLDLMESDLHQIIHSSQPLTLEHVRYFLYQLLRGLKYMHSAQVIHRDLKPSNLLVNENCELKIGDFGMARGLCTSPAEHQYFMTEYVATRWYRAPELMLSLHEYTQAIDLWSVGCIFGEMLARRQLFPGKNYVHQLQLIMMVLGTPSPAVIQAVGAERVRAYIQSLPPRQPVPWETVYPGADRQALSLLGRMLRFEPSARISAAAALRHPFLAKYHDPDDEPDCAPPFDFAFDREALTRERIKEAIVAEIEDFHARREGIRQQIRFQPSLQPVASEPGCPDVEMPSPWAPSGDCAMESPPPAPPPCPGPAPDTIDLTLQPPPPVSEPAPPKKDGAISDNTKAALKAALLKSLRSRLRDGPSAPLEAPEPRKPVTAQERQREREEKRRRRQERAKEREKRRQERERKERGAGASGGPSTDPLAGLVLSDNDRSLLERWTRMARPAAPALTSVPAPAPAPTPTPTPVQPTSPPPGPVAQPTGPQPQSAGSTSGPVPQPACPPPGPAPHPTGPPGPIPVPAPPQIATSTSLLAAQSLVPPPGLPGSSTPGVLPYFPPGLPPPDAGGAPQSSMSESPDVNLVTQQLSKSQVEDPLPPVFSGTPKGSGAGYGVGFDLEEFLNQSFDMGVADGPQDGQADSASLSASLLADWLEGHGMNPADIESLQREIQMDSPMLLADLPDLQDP
# [18] = galactose survival enhancers in mitochondrial complex I cybrids – cell-based, galactose medium, ATP luminescence, primary screen (AID 1645843;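 active = z-score of at least 1.8 in each of two replicates, scored against plate mean and spread of sample wells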;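 note: positive z means more ATP and so rescue of galactose-driven cybrid death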); settings: complex I mutant cybrid cells, 72 h, stronger effect = higher value
# [19] = target: NAD(+) hydrolase SARM1 (Homo sapiens) (UniProt Q6SZW1); test: blocking NAD cleavage by SARM1 SAM-TIR – cell lysate, NAD-Glo luminescence (AID 1508614;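 active = compound whose remaining NAD level is above about 45 nM, limit read from the data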;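 note: higher remaining NAD means stronger inhibition of SARM1 NADase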); settings: SAM-TIR HEK293T lysate NADase, at 1 µM, stronger effect = higher value
# Sequence of NAD(+) hydrolase SARM1 (Homo sapiens) (Q6SZW1 whole entry, looked up): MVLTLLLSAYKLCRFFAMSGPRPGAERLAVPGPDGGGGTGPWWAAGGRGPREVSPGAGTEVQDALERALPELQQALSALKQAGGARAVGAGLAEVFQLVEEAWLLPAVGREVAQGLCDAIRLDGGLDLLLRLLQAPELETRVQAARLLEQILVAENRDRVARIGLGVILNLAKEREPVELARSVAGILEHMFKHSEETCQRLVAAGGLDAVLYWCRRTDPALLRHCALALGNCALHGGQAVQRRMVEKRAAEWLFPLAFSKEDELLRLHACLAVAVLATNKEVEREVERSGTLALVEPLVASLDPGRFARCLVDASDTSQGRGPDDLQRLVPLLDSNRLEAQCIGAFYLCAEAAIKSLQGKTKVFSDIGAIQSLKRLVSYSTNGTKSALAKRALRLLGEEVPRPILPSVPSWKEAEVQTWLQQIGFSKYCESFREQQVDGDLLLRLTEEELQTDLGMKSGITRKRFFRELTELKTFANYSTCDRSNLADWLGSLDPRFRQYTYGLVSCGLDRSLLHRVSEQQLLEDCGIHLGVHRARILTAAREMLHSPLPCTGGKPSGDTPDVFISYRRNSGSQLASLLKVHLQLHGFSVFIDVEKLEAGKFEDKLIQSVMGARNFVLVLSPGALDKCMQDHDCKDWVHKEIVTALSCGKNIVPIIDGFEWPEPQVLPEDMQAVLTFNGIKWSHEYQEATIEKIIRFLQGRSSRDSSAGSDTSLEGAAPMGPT
# [20] = measured here: epithelial PC-3E GFP cell survival
# [21] = measured here: mesenchymal TEM4-18 mCherry cell survival
# [22] = stronger effect = lower value, cell number ratio, induced over uninduced
# [23] = measured here: relative caspase fold change +Dox/-Dox
# [24] = measured here: total cells with miR-34 induction, stronger effect = lower value
# [25] = measured here: total cells without miR-34 induction
# [26] = MELAS cybrid survival, CellTiter-Glo 48 h, stronger effect = higher value
# [27] = Rieske KO mouse fibroblast survival, CellTiter-Glo 72 h
smiles,measurement,setting,value
O=c1c(O)c(-c2ccc(O)cc2O)oc2cc(O)cc(O)c12,inhibition,[1],-17.6%
same,score,[2],1.66
same,rescue above control,[3],-6.82
same,cytochrome c release ratio,[4],0.57
same,inhibition of aggregation,[5],49%
same,glutamate uptake change,[6],-11.3%
same,inclusion score,[7],2
same,aggregation suppression score,[8],0.872
same,period change,[9],0.015 h (inactive)
same,parasite load remaining,[10],81.2% (inactive)
same,viability,[10],66.9%
same,inhibition,[11],-4% (inactive)
same,inhibition,[12],-23.3% (inactive)
same,red/green cell ratio (normalised),[13],0.97 (inactive)
same,normalised cell number,[13]; [20],1.01
same,normalised cell number,[13]; [21],0.98
same,fold change,[14]; [22],1.04 (inactive) and 0.943 (inactive)
same,fold change,[14]; [23],0.926 and 0.734
same,cell count,[14]; [24],11400 and 9750
same,cell count,[14]; [25],11000 and 10300
same,outcome,[15],inactive
same,z-score,[16]; [26],-0.297 (inactive)
same,z-score,[16]; [27],0.729
same,luciferase signal,[17],32 AU (inactive)
same,z-score,[18],0.495 (inactive)
O=C(CCc1ccc(O)cc1)c1c(O)cc(O)cc1O[C@@H]1O[C@H](CO)[C@@H](O)[C@H](O)[C@H]1O,parasite load remaining,[10],28.4% (inactive)
same,viability,[10],69.5%
same,inhibition,[12],5.05% (inactive)
same,red/green cell ratio (normalised),[13],1 (inactive)
same,normalised cell number,[13]; [20],0.89
same,normalised cell number,[13]; [21],0.89
same,fold change,[14]; [22],0.867 (inactive)
same,fold change,[14]; [23],1.41
same,cell count,[14]; [24],9120
same,cell count,[14]; [25],10500
same,z-score,[16]; [26],-0.633 (inactive)
same,z-score,[16]; [27],-1.43
same,luciferase signal,[17],28 AU (inactive)
same,z-score,[18],-0.075 (inactive)
CN(C)CCOC(c1ccccc1)c1ccccc1 (tested in a mixture with another compound),inhibition,[1],13%
same,score,[2],1.21
same,rescue above control,[3],26.8
same,cytochrome c release ratio,[4],1.23
same,inhibition of aggregation,[5],69.8%
same,glutamate uptake change,[6],-19.1%
same,inclusion score,[7],2
same,aggregation suppression score,[8],0.942
same,inhibition,[12],11% (inactive)
same,red/green cell ratio (normalised),[13],1.07 (inactive)
same,normalised cell number,[13]; [20],1.32
same,normalised cell number,[13]; [21],1.41
same,fold change,[14]; [22],0.893 (inactive) and 0.836 (inactive)
same,fold change,[14]; [23],1.17 and 1.81
same,cell count,[14]; [24],8830 and 11000
same,cell count,[14]; [25],9890 and 13100
same,z-score,[16]; [26],0.49 (inactive)
same,z-score,[16]; [27],0.296
same,remaining NAD,[19],10 nM (inactive)
same,luciferase signal,[17],28 AU (inactive)
C[N+](C)(C)CC(O)CC(=O)O (centres undefined),inhibition,[1],0.15%
same,score,[2],1.34
same,rescue above control,[3],-5.96
same,cytochrome c release ratio,[4],0.99
same,inhibition of aggregation,[5],88.8%
same,glutamate uptake change,[6],-5.62%
same,inclusion score,[7],2
same,aggregation suppression score,[8],1.39
same,parasite load remaining,[10],33.4% (inactive)
same,viability,[10],63.9%
same,inhibition,[12],-11.2% (inactive)
same,red/green cell ratio (normalised),[13],0.84 (inactive)
same,normalised cell number,[13]; [20],0.96
same,normalised cell number,[13]; [21],0.81
same,fold change,[14]; [22],0.835 (inactive)
same,fold change,[14]; [23],0.677
same,cell count,[14]; [24],6370
same,cell count,[14]; [25],7640
same,z-score,[16]; [26],-0.35 (inactive)
same,z-score,[16]; [27],-0.217
same,luciferase signal,[17],24 AU (inactive)
Oc1cc(O)c2c(c1)O[C@H](c1ccc(O)c(O)c1)[C@@H](O)C2,inhibition,[1],23.8%
same,score,[2],1.24
same,rescue above control,[3],-5.75
same,cytochrome c release ratio,[4],0.5
same,inhibition of aggregation,[5],63.2%
same,glutamate uptake change,[6],14.1%
same,inclusion score,[7],2
same,aggregation suppression score,[8],1.05
same,period change,[9],0.07 h (inactive)
same,parasite load remaining,[10],116% (inactive)
same,viability,[10],105%
same,inhibition,[11],0% (inactive)
same,inhibition,[12],13.7% (inactive)
same,red/green cell ratio (normalised),[13],1.12 (inactive)
same,normalised cell number,[13]; [20],1.02
same,normalised cell number,[13]; [21],1.15
same,fold change,[14]; [22],0.974 (inactive) and 0.863 (inactive) and 0.997 (inactive)
same,fold change,[14]; [23],2.1 and 1.09 and 0.901
same,cell count,[14]; [24],10300 and 8130 and 5640
same,cell count,[14]; [25],10500 and 9420 and 5660
same,outcome,[15],inactive
same,remaining NAD,[19],10 nM (inactive)
same,luciferase signal,[17],24 AU (inactive)
same,z-score,[18],-0.355 (inactive)
